# Out of some 310,000 compounds screened, about 14,000 (4.5%) showed an effect of 50% or more. Effects have a minus sign here. The sample holds strong results, similar compounds and a random draw of the others, so the mix is not that of the screen.
# Molecular target: human ether-à-go-go-related gene (hERG) potassium channel (human, UniProt Q12809)
# Assay: primary screen, population patch clamp on CHO cells stably expressing hERG; higher = less effect of the substance
# 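Note: peak tail current of the secondary pulse compared with the same well before compound.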
# Sequence of human ether-à-go-go-related gene (hERG) potassium channel (Q12809 whole entry, looked up): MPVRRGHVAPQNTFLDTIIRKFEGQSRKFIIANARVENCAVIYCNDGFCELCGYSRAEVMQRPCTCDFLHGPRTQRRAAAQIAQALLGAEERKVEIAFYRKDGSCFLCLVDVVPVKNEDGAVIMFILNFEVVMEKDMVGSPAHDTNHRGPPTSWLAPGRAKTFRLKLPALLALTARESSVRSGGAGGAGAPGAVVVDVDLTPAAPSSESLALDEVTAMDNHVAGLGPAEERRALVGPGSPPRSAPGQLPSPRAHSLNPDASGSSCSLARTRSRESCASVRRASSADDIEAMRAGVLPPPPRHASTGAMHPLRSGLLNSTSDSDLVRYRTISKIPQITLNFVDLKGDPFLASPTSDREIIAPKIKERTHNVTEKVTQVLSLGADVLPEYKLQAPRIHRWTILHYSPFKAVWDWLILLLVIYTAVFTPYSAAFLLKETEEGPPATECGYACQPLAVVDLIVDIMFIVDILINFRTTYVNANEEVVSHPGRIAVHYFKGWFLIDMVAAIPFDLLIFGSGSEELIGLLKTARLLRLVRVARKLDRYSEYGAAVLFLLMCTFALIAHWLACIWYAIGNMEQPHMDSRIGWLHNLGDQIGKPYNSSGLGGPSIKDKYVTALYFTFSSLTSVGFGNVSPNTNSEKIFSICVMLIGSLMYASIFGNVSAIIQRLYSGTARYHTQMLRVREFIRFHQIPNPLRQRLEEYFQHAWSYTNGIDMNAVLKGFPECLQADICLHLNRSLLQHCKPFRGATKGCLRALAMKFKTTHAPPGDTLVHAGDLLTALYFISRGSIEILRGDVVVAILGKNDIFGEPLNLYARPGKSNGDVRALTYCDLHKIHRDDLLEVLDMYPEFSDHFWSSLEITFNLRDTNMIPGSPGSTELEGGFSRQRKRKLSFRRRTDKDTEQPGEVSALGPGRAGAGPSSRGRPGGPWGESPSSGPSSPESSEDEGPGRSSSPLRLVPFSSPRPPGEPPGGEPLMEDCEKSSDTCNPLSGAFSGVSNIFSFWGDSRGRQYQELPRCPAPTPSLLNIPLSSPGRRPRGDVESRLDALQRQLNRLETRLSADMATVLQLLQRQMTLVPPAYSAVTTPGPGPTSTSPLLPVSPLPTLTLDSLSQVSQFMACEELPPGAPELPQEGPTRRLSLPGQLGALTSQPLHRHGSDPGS
row,SMILES,"hERG current change (%, negative = inhibition) at 10uM"
1,COc1ccc(C(=O)Nc2ccc(CN3CCOCC3)cc2)cc1,-1.82%
2,O=C(CC1C(=O)NCCN1Cc1cccc(F)c1F)NC1CCCCCC1 (centres unmarked),-10.6%
3,O=C(O)CNC(=O)c1ccccc1NC(=O)c1ccco1,7.93%
4,Cc1nn(CCCC(=O)N2CCN(c3ccc(F)cc3)CC2)c(C)c1[N+](=O)[O-],-62.1%
5,CCOC(=O)/C(C#N)=C/c1cccn1-c1ccc(Cl)cc1,2.73%
6,CN(Cc1ccccc1)Cc1c[nH]c2ccccc12,-16.5%
7,CN(CC(=O)Nc1ccc(Cl)c(Cl)c1)Cc1nnc(-c2ccc(F)cc2)o1,-63.3%
8,COc1ccc(/C=C/C(=O)NCC(=O)N2CCC(N(C)CCN3CCOCC3)CC2)cc1OC,14.7%
9,CCOC(=O)Nc1sc(C)c(C)c1C(N)=O,9.44%
10,Cc1ccc(C)c(N2CCN(C(=O)C3CCCN(c4ncnc5c4nc4n5CCCCC4)C3)CC2)c1 (centres unmarked),-33.6%
11,CC(C)CC(NS(=O)(=O)OCC(Cl)(Cl)Cl)c1ccccc1 (centres unmarked),1.57%
12,COc1ccc(NC(=O)CSc2nccn2Cc2ccco2)cc1OC,11.3%
13,CCCCC(=O)Nc1nnc(-c2ccco2)o1,-0.241%
14,CC(=O)Nc1nc2ccccc2[nH]1,-0.326%
15,C=CCc1ccc(OCCCOc2ccc(C(=O)O)cc2)c(OC)c1,-1.14%
16,O=C(NCCC1=CCCCC1)C1CCCN(S(=O)(=O)c2ccc(F)cc2)C1 (centres unmarked),19.6%
17,Cc1cc(Cl)cc(C)c1OCCOCCNCc1ccccc1.O=C(O)C(=O)O,-52.4%
18,COCCCNC(=S)Nc1ccc(OC(F)F)cc1C,7.74%
19,CCOc1ccc(-c2c(C(=O)N/N=C/c3sccc3C)nnn2-c2nonc2N)cc1,19.7%

row,SMILES,"hERG current change (%, negative = inhibition) at 10uM"
1,CCOC(=O)C1=C(C)N(C)C(=S)N(C)C1c1ccc(OC)cc1 (centres unmarked),-10.5%
2,O=C(c1cccc(C(F)(F)F)c1)C1CCCN(Cc2ncc[nH]2)C1 (centres unmarked),0.0209%
3,COc1cc(Nc2c3ccccc3nc3ccccc23)cc(OC)c1OC,-63.9%
4,CCCSc1nc(-n2ncc(C#N)c2N)c2c3c(sc2n1)CCC(C)C3 (centres unmarked),5.45%
5,CC(=O)Nc1cc(C(=O)NCc2ccco2)ccc1Sc1ccc(Cl)cc1,-35.6%
6,O=C(Nc1cc([N+](=O)[O-])ccc1C(=O)NCCN1CCOCC1)c1ccccc1,-44.9%
7,CCOC(=O)[C@@H]1[C@H]2COc3ccc(Br)cc3[C@H]2N2C(=O)N(c3ccc(Br)cc3)C(=O)[C@]12C,7.88%
8,CNC(=O)c1[nH]cnc1C(=O)N[C@@H](CC(C)C)C(=O)OCc1ccccc1,-58.2%
9,COc1ccc(N(CC(=O)NCc2ccccc2Cl)S(=O)(=O)c2c(C)n[nH]c2C)cc1,2.87%
10,FC(F)(F)c1cc(-c2ccc(Cl)cc2)nc(NCc2cccnc2)n1,3.07%
11,CC1CC(C)CN(C(=O)c2ccc(-c3ccc([N+](=O)[O-])cc3)o2)C1 (centres unmarked),-69.1%
12,N#CCCNC(=O)Cn1c(COc2ccc(Cl)cc2)nc2ccccc21,-24.5%
13,COc1ccc(C(=S)N2CCN(C)CC2)cc1,-22.8%
14,CC(C)C(CCNC(=O)CC(Cc1ccccc1)c1ccco1)c1ccco1 (centres unmarked),-20%
15,CC1CCN(C(=O)c2ccc([N+](=O)[O-])o2)CC1,4.53%
16,Cc1cccc(NC(=O)c2cc(-c3cc(Cl)ccc3O)n[nH]2)c1,18.2%
17,COc1ccc(-c2nn3c(-c4ccccn4)nnc3s2)cc1OC,10.6%
18,O=C(CN1C(=O)NC2(CCc3ccccc32)C1=O)NCc1ccccc1Cl (centres unmarked),7.01%
19,O=C(CS(=O)(=O)c1ccc(F)cc1)Nc1nnc(-c2cccs2)o1,13.3%

row,SMILES,"hERG current change (%, negative = inhibition) at 10uM"
1,O=C(CCN1C(=O)C2C3CCC(C3)C2C1=O)OCC(=O)c1ccc(Br)cc1 (centres unmarked),-30.2%
2,COc1ccccc1C(CCN(Cc1cccs1)C(C)=O)c1ccco1 (centres unmarked),-2.93%
3,CN(c1ccc(C(=O)N2CCCCC2)cc1)S(C)(=O)=O,10.6%
4,CCn1c(-c2cccs2)nc2ccccc21,-11.4%
5,S=C(Nc1ccc2nc(-c3ccccn3)c(-c3ccccn3)nc2c1)N1CCCCCC1,-15.6%
6,O=C(c1ccc(-n2cncn2)c([N+](=O)[O-])c1)N1CCN(S(=O)(=O)c2ccccc2F)CC1,-45.1%
7,CC12CC3CC(C)(C1)CC(C(=O)NCc1cccnc1)(C3)C2,-11.6%
8,O=C(NCc1ccccn1)C1CCCN(S(=O)(=O)c2ccccc2)C1 (centres unmarked),10.9%
9,COc1ccc(NC(=O)c2ccc(NC(=O)CSc3nccc(=O)[nH]3)cc2)cc1,15.4%
10,O=C(Nc1ccnn1C1CCN(Cc2ccc(C#CCCO)cc2)CC1)c1cccc(F)c1,-77.3%
11,CC(C)n1cc(CN2CCN(CCc3ccccc3)C(CCO)C2)cn1 (centres unmarked),-53.4%
12,COc1ccc(CCNC(=O)C/C(C)=N/NC(=O)C2CCCCC2)cc1OC,8.79%
13,CCN(CC)CCCn1c2c(c(SCC(=O)Nc3ccc(C)c(F)c3)nc1=O)CCC2,-64.5%
14,CCN1CCN(c2ncnc3c2c(-c2ccccc2)cn3-c2ccc(F)cc2)CC1,-74.5%
15,N#C/C(=C\c1ccc(N2CCCC2)c([N+](=O)[O-])c1)c1nc2ccccc2[nH]1,-35.5%
16,Cc1ccc(-n2nc3c(=O)n(CCCC(=O)NCc4ccc(Cl)cc4)nc(C)c3c2C)cc1,4.82%
17,Cc1ccc2c(c1)C(c1ccccc1)N(C(=O)c1ccc(Br)o1)CC(=O)N2 (centres unmarked),-56.9%
18,COc1ccc2c(C)nc(Nc3nc(C)cc(C)n3)nc2c1,5.64%
